Screening data as filed in PubChem BioAssay.
IL1B secr inh = inflammasome signaling inhibition, IL-1 beta readout. THP-1 LPS/ATP IL-1B secretion, AlphaLISA, 16 h; hits give low values. activity change, % at 57.5 µM. 4.7% of 360,000 active. AID 743279; in the data active = activity change below about -50%; inconclusive = mostly about -30% to -49%
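THP-1 cells pretreated 1 hr with compounds (up to 57.5 uM final), then stimulated with LPS (250 ng/mL final) plus ATP (1.25 mM final); secreted IL-1B measured by AlphaLISA after 16 hr, decreased signal indicating inhibition.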
VP16 counter = Gal4-VP16 reporter inhibition counter-screen | Drosophila S2 Gal4-VP16 UAS-luciferase, luminescence, 20 h | Potency, µM (series often up to 53.6 µM), usual class: inhibitors | 3.5% of 310,000 active | AID 2546;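 note: Gal4-VP16 expression switched on by copper sulfate through the metallothionein promoter; nearly all actives have a fitted effect of over 50% in size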
RORg inh = blocks mouse ROR gamma transcriptional activity; Drosophila S2 Gal4-RORgamma UAS-luciferase reporter, 20 h; Potency, µM (doses to about 53.6 µM), hits mostly inhibitors; 5.4% of 310,000 active; note: nearly all actives have a fitted effect of over 60% in size
Target sequence (P51450 whole entry, looked up, the tested form may be a part): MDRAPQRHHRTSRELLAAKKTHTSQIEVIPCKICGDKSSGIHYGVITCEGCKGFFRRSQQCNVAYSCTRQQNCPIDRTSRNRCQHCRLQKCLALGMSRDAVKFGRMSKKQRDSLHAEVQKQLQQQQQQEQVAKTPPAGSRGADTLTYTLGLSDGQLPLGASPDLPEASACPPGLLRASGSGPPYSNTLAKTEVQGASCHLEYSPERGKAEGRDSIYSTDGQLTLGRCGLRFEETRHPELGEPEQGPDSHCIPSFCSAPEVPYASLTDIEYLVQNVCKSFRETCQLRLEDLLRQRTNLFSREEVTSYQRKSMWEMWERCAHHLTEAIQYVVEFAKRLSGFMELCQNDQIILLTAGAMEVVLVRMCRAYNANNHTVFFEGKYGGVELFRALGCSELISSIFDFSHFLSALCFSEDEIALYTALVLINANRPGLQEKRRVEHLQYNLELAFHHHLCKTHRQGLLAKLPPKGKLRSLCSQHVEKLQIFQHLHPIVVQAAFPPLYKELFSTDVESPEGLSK
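Luminescence from a UAS-regulated Photinus luciferase reporter in stably transfected Drosophila Schneider cells is measured; decreased signal marks ROR gamma inhibition. Fusion expression is induced by 700 uM copper sulfate for 20 hr.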
SW480 rereplic = induces DNA re-replication in SW480 colon adenocarcinoma cells; SW480 DNA re-replication, Hoechst DNA content imaging, 48 h; Potency, µM (doses to about 46.1 µM), hits mostly activators; 1.8% of 340,000 active; AID 624297; note: nearly all actives have a fitted effect of over 55% in size
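DNA re-replication was detected as more nuclei of elevated Hoechst intensity after 48 hr exposure to compound (23 nL pinned per well of 250 cells).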
MCF10A rereplic = induces DNA re-replication in MCF 10a normal breast cells; MCF 10A DNA re-replication, Hoechst nuclear intensity, 48 h; 2.9% of 350,000 active; Potency, µM (titrated, usually from 46.1 µM), hits mostly activators; note: nearly all actives have a fitted effect of over 50% in size
Each line names hits and unclear results; the compound was inactive in the other large screens. An excerpt weighted towards active compounds, which were near 11% of everything screened. Unless noted, calls come from the whole dose curve; as a rule, active = well fitted curve in the direction sought with a large enough effect; inconclusive = small, poorly fitted or top-dose-only effect, or another doubt; inactive = no such curve, though single readings can be large; an effect the other way counts as inactive or inconclusive.

N#CC1=C(N)Oc2n[nH]c(-c3cccs3)c2C1c1cccs1 (centres undefined)	IL1B secr inh -91, MCF10A rereplic inconclusive
N#CCc1nc(C(c2ccccc2)c2ccccc2)no1	IL1B secr inh inconclusive, RORg inh inconclusive, MCF10A rereplic inconclusive
CCCCSc1nnc(-c2ccccc2)c2ccccc12	VP16 counter 13µM, MCF10A rereplic inconclusive
COc1cccc2c(=O)cc(C)n(CC(=O)Nc3cccc(C)c3)c12	VP16 counter 11.2µM, RORg inh inconclusive
CC(C)(C)C(=O)/C(=C/c1ccncc1)n1cncn1	IL1B secr inh -97.6, VP16 counter 2.82µM, RORg inh 1µM, SW480 rereplic inconclusive, MCF10A rereplic inconclusive
CCOc1cccc(C(=O)NC(=S)Nc2cccnc2)c1	VP16 counter inconclusive, RORg inh 14.1µM
COc1cnc(N(C)C)nc1Sc1ccc(Cl)cc1	MCF10A rereplic inconclusive
CCOC(=O)c1c(C)nc2c(c1-c1cc(OC)ccc1OC)C(=O)c1ccccc1-2	none
O=C1[C@H]2[C@@H](c3ccc(Cl)cc3)N3C(=O)N(c4cccc(Cl)c4)C(=O)[C@@]3(Cc3ccccc3)[C@H]2C(=O)N1C1CCCCC1	none (no result: VP16 counter, RORg inh)
CCCCN(CCCC)CC(O)COc1ccc(Br)cc1 (centres undefined)	IL1B secr inh -67.3
CCC(=O)NC(c1ccc(C)cc1)c1ccc2cccnc2c1O (centres undefined)	VP16 counter 2.82µM, RORg inh 2.24µM, SW480 rereplic 0.82µM, MCF10A rereplic inconclusive
COc1ccc(CCNC(=O)c2ccc(NC(=O)CC3SC(N4CCCCC4)=NC3=O)cc2)cc1 (centres undefined)	none (no result: VP16 counter, RORg inh)
COc1ccccc1OCC(=O)Nc1cc(Cl)ccc1N1CCCCC1	MCF10A rereplic inconclusive (no result: VP16 counter, RORg inh)
CCc1ccc2nc(SCC(=O)N3CC(=O)Nc4ccccc43)c(C#N)cc2c1	SW480 rereplic inconclusive, MCF10A rereplic 8.2µM
CCOC(=O)C1CCN(C2=NC(=O)/C(=C/c3ccc(OC)c(OC)c3)S2)CC1	none
CC1(C(=O)NS(=O)(=O)Cc2cccc(Cl)c2)CCN1C(=O)CCc1cccs1 (centres undefined)	none (no result: VP16 counter, RORg inh, SW480 rereplic, MCF10A rereplic)
COc1ccc(NC(=S)Nc2cccc(S(=O)(=O)N3CCCCC3)c2)cc1	VP16 counter inconclusive, RORg inh 18µM
COc1ccc2c(=O)c(OC)c(-c3ccccc3)oc2c1	none (no result: IL1B secr inh, SW480 rereplic, MCF10A rereplic)
CC12COC3(C(=O)Nc4ccc(Cl)cc4)CC1CCC32C (centres undefined)	MCF10A rereplic inconclusive
O=C(CCCn1c(=S)[nH]c2cc3c(cc2c1=O)OCO3)N1CCN(c2ccccn2)CC1	VP16 counter inconclusive, RORg inh 13µM
CCc1ccc(-c2nc(SCC(=O)N(CC)C3CCS(=O)(=O)C3)n[nH]2)cc1 (centres undefined)	none (no result: VP16 counter, RORg inh)
Nc1nc(NCCO)nc(N2CCCCCC2)c1[N+](=O)[O-]	none
CCOc1c(Br)cc(/C=N\NC(=O)c2ccccc2)cc1OC	IL1B secr inh -89, VP16 counter inconclusive
COc1ccc(NS(=O)(=O)c2cccc(NC(=O)NC3CCCCC3)c2)cc1	IL1B secr inh -69.2, RORg inh inconclusive
COc1ccc(-c2nc3nc(SC)nn3cc2C)cc1F	VP16 counter 25.1µM, MCF10A rereplic inconclusive
CC(=O)N[C@@H](CCCNC(=N)N)C(=O)N[C@H](CC1CCCCC1)C(=O)N[C@@H]1CCC2SC[C@@H](C(=O)N[C@H](CCCNC(=N)N)C(=O)N[C@H](Cc3ccc(Cl)cc3)C(N)=O)N2C1=O (some centres undefined)	none (no result: IL1B secr inh, SW480 rereplic, MCF10A rereplic)
COC(=O)Cn1c(=O)c(C(=O)CCl)c(N)n(Cc2ccccc2)c1=O	IL1B secr inh inconclusive, SW480 rereplic inconclusive, MCF10A rereplic 5.2µM
O=C(NC1CC1)c1ccc(-c2nc3ccccc3s2)s1	VP16 counter inconclusive, RORg inh 7.9µM
CCc1cc2c(COC(=O)c3cccc(NS(C)(=O)=O)c3)cc(=O)oc2cc1O	MCF10A rereplic 9.2µM
O=[N+]([O-])c1ccc(Sc2cccc3cccnc23)c([N+](=O)[O-])c1	VP16 counter 7.08µM, RORg inh 7.08µM
Cc1cc(C(=O)N2CCCC(C)(C(=O)NS(=O)(=O)C3CC3)C2)n(C(C)(C)C)n1 (centres undefined)	none (no result: VP16 counter, RORg inh, SW480 rereplic, MCF10A rereplic)
